Test results published in paper PMC4552634, “A New Set of Chemical Starting Points with Plasmodium falciparum Transmission-Blocking Potential for Antimalarial Drug Discovery” (PLoS ONE, 2015).
Hit rate of the full screen: of about 13,000 compounds, about 3,200 (25%) showed an effect of 50% or more. Some of the results follow.

System: P. falciparum stage V gametocytes
Design: BacTiter-Glo ATP luminescence viability of purified stage V gametocytes in 384-well plates, per cent inhibition versus DMSO
Conditions: 48 h, 5 µM; inhibitor

Row | SMILES | % Inhibition [%]
1 | O=C(/C=C/c1ccc(Cl)c(Cl)c1)NCCCCCN1CCCN(C(=O)Nc2ccc(F)c(Cl)c2)CC1 [TCMDC-135755] | -45.85
2 | CCOc1cc(OCC)c2ccccc2c1CNCCCCCCNCc1c(OCC)cc(OCC)c2ccccc12 [TCMDC-137982] | 121.9
3 | O=C(CCNc1ccnc(NCCc2ccc(F)cc2)n1)Nc1ccccc1 [TCMDC-134824] | 63.53
4 | Cc1cc(F)ccc1[C@H]1CNCCN1C(=O)N(C)C(C)(C)c1cc(C(F)(F)F)cc(C(F)(F)F)c1 [TCMDC-138568] | 62.57
5 | Cc1noc(C)c1-c1cccc(CNCc2ccc(-c3ccc(-c4nc5ccccc5[nH]4)s3)cc2)c1.O=C(O)C(F)(F)F [TCMDC-133049] | 5.306
6 | CCN(CC)CCN(Cc1ccc(-c2ccc(C(F)(F)F)cc2)cc1)C(=O)Cn1c(CCc2cccc(F)c2F)cc(=O)cc1-c1ccccc1 [TCMDC-141688] | 100.1
7 | Fc1ccc2[nH]c3c(NCCCN4CCOCC4)ncnc3c2c1 [TCMDC-124555] | -45.7
8 | NOCCCOc1ccccc1 [TCMDC-123474] | -11.28
9 | CN1CCC(N2CCN(Cc3cccc(-c4ccc(-c5nc6ccccc6[nH]5)cc4)c3)CC2)CC1 [TCMDC-133850] | 29.34
10 | COc1cccc(CNCC(C)(C)c2nc(-c3ccc(Cl)c(O)c3)c(-c3ccncc3)[nH]2)c1 [TCMDC-140687] | -54.89
11 | Cc1[nH]c(C)c(-c2ccc(Oc3ccc(OC(F)(F)F)cc3)cc2)c(=O)c1I [TCMDC-137387] | 20.63
12 | COc1ccc(CNCc2ccccc2)cc1-c1ccc(S(=O)(=O)NCCN2CCCC2)c(C)c1 [TCMDC-132272] | 107.1
13 | CC(C)(C)c1cc(CN2CCN(Cc3ccccc3)CC2)cc(C(C)(C)C)c1O [TCMDC-125537] | -7.705
14 | FC(F)(F)c1ccc2[nH]c(-c3cccc(-c4ccc(CNCC5CCCO5)cc4)c3)nc2c1.O=C(O)C(F)(F)F (stereo not drawn) [TCMDC-133103] | -16.51
15 | CC(C)(C)c1ccc(NC(=O)N[C@@H]2CCN(c3ccnc4ccccc34)C2)cc1 [TCMDC-141573] | 101
16 | CN(C)c1ccc(OCCCCCCOc2ccccc2)cc1 [TCMDC-138000] | -96.23
17 | Cn1cc(CN2CCCC(COC(c3ccccc3)c3ccccc3)C2)cn1 (stereo not drawn) [TCMDC-136042] | 17.19
18 | COc1cc(NC(=O)c2cc([N+](=O)[O-])ccc2NC(=O)CNC2CCCCC2C)cc(OC)c1 (stereo not drawn) [TCMDC-125301] | -14.04
19 | CCNC(C)(C)CN(Cc1ccc(-c2ccc(C(F)(F)F)cc2)cc1)C(=O)Cn1c(CCc2cccc(F)c2F)nc(=O)c2ccccc21 [TCMDC-141047] | 102.8
20 | CCOC(=O)CCCCOc1c(OC)cc(Cc2cnc(N)nc2N)cc1OC [TCMDC-137291] | 2.332
21 | COc1cccc(-c2nn(C)c3sc(C(=O)Nc4cccnc4)cc23)c1 [TCMDC-123584] | -55.35
22 | O=C(CSc1ccc(Cl)cc1)NC1CCC(CN2CCC(c3c[nH]c4ccccc34)CC2)CC1 (stereo not shown) [TCMDC-139953] | -2.163

Row | SMILES | % Inhibition [%]
23 | O=C(NC1CC1)c1ccc(Nc2nccc(-c3c(-c4cccc(NC(=O)c5c(F)cccc5F)c4)nn4ccccc34)n2)cc1 [TCMDC-136002] | -35.37
24 | CN1CCC(Oc2ccc(NC(=O)c3ccc4c(=O)n(Cc5ccccc5)cnc4c3)cc2Cl)CC1 [TCMDC-132373] | -13.59
25 | CC(C)(C(=O)Nc1ccc(C2CCC(NCC3CC3)CC2)c(Cl)c1)c1ccc(C(F)(F)F)cc1 (stereo not shown) [TCMDC-134642] | 92.31
26 | Cc1ccc2nc(C)cc(NN=Cc3ccccc3F)c2c1 [TCMDC-142065] | 60.82
27 | COc1cccc(C2CCN(CCN3CCC(NC(=O)c4ccc(-c5ccc(C(F)(F)F)cc5)cc4)CC3)CC2)c1 [TCMDC-138819] | 18.98
28 | CS(=O)(=O)c1ccc(CCNCc2ccc(-c3ccc(CN(C(=O)C4CCCC4)C4CCN(Cc5ccccc5)CC4)cc3)nc2)cc1 [TCMDC-141511] | 48.38
29 | c1ccc([C@H]2CN3CCSC3=N2)cc1 [TCMDC-125847] | 1.326
30 | COc1cc(C)nc2ccc(NC(=O)Nc3ccccc3[N+](=O)[O-])cc12 [TCMDC-139396] | 3.442
31 | CN1CCC(NCc2cccc(-c3nn(C)c4nc(NC5CCCC5)ncc34)c2)CC1 [TCMDC-134840] | 110.3
32 | Cc1ccc(O)cc1Nc1ccnc2cc(-c3csc(CNCCN4CCOCC4)n3)ccc12 [TCMDC-138457] | 16.99
33 | O=C(Nc1ccc(Cl)cc1Cl)NC1CCN(CCCCCNC(=O)C2CC2c2ccc(Cl)c(Cl)c2)CC1 (stereo not shown) [TCMDC-136257] | 1.836
34 | COCCNCc1cccc(-c2ccc3c(Nc4cc(O)c(Cl)cc4F)ccnc3c2)c1 [TCMDC-138429] | 38.53
35 | Fc1ccc(-c2csc3ncnc(Cl)c23)cc1 [TCMDC-125317] | 5.052
36 | COc1ccc(Nc2ccnc3cc(Cl)ccc23)cc1OC [TCMDC-124814] | -70.18
37 | Cn1nc(C(F)(F)F)cc1-c1ccc(C(=O)NC2CCC(CN3CCC(c4c[nH]c5ccccc45)CC3)CC2)s1 (stereo not shown) [TCMDC-140355] | 118.2
38 | NCCCNc1ccc(-c2ccc(NC(=O)Nc3cc(C(F)(F)F)ccc3F)cc2)cn1 [TCMDC-133550] | 53.18
39 | CCCCCCCCn1c2c(c(=N)c3c1CCC3)CCCC2 [TCMDC-125653] | 74.53
40 | N#CC(CC(=O)c1ccc(Cl)cc1)c1cccc(F)c1 (stereo not drawn) [TCMDC-123760] | 17.52
41 | CN(C)CCOc1cc(NC(=O)Nc2ccc(-c3ccccc3)cc2)ccc1I [TCMDC-139150] | -45.78
42 | CCOC(=O)c1ccc(N2CCCCC2)c(NC(=O)C(Cl)(Cl)Cl)c1 [TCMDC-125786] | -22.75
43 | Nc1nc(N)c2c(CCc3ccc(Cl)c(Cl)c3)cccc2n1 [TCMDC-141976] | -2.303
